Experimental data: PubChem BioAssay AID720706 (Broad Institute, 2013)
About 5,500 (1.6%) of roughly 350,000 compounds were called active.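 The calls were made as follows: active = significant combined selectivity score with lowered wild-type GFP, culture density cut under 30%, mutant RFP and density less affected; inactive = any of these conditions unmet.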 Many of the other results were omitted from the sample, so actives are more common in it than they were.

Assay: reduced GFP signal of wild-type E. coli, primary screen, bacterial rRNA inhibitor project, GFP/RFP fluorescence, OD600, single point (AID 720706)
Conditions: E. coli WT GFP vs humanized-ribosome RFP mutants, 24 h; GFP signal change (wild-type ribosome): stronger effect = lower value, DMSO median 0, no signal -100; OD600 change: measured here: OD600 growth, DMSO median 0, no signal -100; RFP signal change: measured here: RFP humanized mutant strains, DMSO median 0, no signal -100, concentration not given here

Q: With `COC(=O)C[C@@H]1C[C@@H]2c3cc(NC(=O)NC4CCCC4)ccc3O[C@@H]2[C@@H](CO)O1` as the compound, how does the GFP signal change (wild-type ribosome) read?
A: 1.15% (inactive)

Q: And the OD600 change?
A: -0.449%

Q: What about the RFP signal change of the same compound?
A: -0.687%

Q: What does the source list for `Oc1ccc(-n2nnnc2SCc2c(F)cccc2Cl)cc1`?
A: GFP signal change (wild-type ribosome): -53.5% (inactive); OD600 change: -72.8%; RFP signal change: -14.2%

Q: What does the source list for `CN1C[C@@H]2[C@H](c3ccccc31)[C@@H](CO)N2C(=O)Nc1ccccc1`?
A: GFP signal change (wild-type ribosome): -1.61% (inactive); OD600 change: -4.19%; RFP signal change: -0.289%

Q: With `CCN(c1cccc(C)c1)S(=O)(=O)c1ccc(-c2coc(C)n2)cc1` as the compound, how does the GFP signal change (wild-type ribosome) read?
A: -9.48% (inactive)

Q: What about the OD600 change of the same compound?
A: -35%

Q: And the RFP signal change?
A: -6.13%

Q: For `O=C(C[n+]1cc(-c2ccc(Cl)c(Cl)c2)n2c1CCC2)c1cccs1`, which GFP signal change (wild-type ribosome) is on record?
A: -50.7% (active)

Q: What about the OD600 change of the same compound?
A: -21.5%

Q: And the RFP signal change?
A: -14.4%

Q: Which GFP signal change (wild-type ribosome) does the source give for `Cc1ccc2c(N)c(C(=O)c3ccccc3)sc2n1` here?
A: -33.7% (active)

Q: What about the OD600 change of the same compound?
A: -0.632%

Q: What about the RFP signal change of the same compound?
A: -10.4%

Q: What does the source list for `COc1ccc(S(=O)(=O)Nc2ccc3cn[nH]c3c2)cc1[N+](=O)[O-]`?
A: GFP signal change (wild-type ribosome): 3.58% (inactive); OD600 change: 9.25%; RFP signal change: -2.09%

Q: With `COc1ccc2c3c([nH]c2c1)[C@H](CO)N(CC1CC1)CC31CN(C(=O)Nc2cccc(F)c2)C1` as the compound, how does the GFP signal change (wild-type ribosome) read?
A: -4% (inactive)

Q: What about the OD600 change of the same compound?
A: -2.33%

Q: What about the RFP signal change of the same compound?
A: 0.442%

Q: With `CCOC(=O)C1(CCOc2ccccc2)CCN(Cc2ccc(C#CCCO)cc2)CC1` as the compound, how does the GFP signal change (wild-type ribosome) read?
A: 2.81% (inactive)

Q: What about the OD600 change of the same compound?
A: -4.44%

Q: What about the RFP signal change of the same compound?
A: -0.935%

Q: Which GFP signal change (wild-type ribosome) does the source give for `CCNC(=O)[C@H]1[C@H](CO)[C@H]2Cn3c(ccc(C4=CCCC4)c3=O)[C@@H]1N2S(=O)(=O)c1cn(C)cn1` here?
A: 2.88% (inactive)

Q: What about the OD600 change of the same compound?
A: 2.51%

Q: What about the RFP signal change of the same compound?
A: -2.3%

Q: For `COc1ccc(OC)c(/C=C/C(=O)c2ccc3c(c2)OCO3)c1`, which GFP signal change (wild-type ribosome) is on record?
A: 0.015% (inactive)

Q: And the OD600 change?
A: -9.29%

Q: What about the RFP signal change of the same compound?
A: -8.02%

Q: With `CC(CC(=O)N1CCN(S(=O)(=O)c2ccccc2)CC1)n1cncn1` (stereo not drawn) as the compound, how does the GFP signal change (wild-type ribosome) read?
A: 5.03% (inactive)

Q: And the OD600 change?
A: 0.845%

Q: What about the RFP signal change of the same compound?
A: -1.68%

Q: With `C=CCNc1nc(Nc2ccc(Cl)cc2)nc(OC)n1` as the compound, how does the GFP signal change (wild-type ribosome) read?
A: -33.3% (inactive)

Q: What about the OD600 change of the same compound?
A: -34%

Q: What about the RFP signal change of the same compound?
A: -2.27%

Q: Which GFP signal change (wild-type ribosome) does the source give for `CCC(CC)c1nnc(NC(=O)C2CCN(C(=O)c3ccco3)CC2)s1` here?
A: -22.2% (active)

Q: What about the OD600 change of the same compound?
A: -16.6%

Q: What about the RFP signal change of the same compound?
A: -5.86%

Q: With `O=C(NCC[C@H]1CC[C@H](NC(=O)C2CC2)[C@@H](CO)O1)c1cc(Cl)cc(Cl)c1` as the compound, how does the GFP signal change (wild-type ribosome) read?
A: -1.63% (inactive)

Q: And the OD600 change?
A: -6.47%

Q: What about the RFP signal change of the same compound?
A: -0.371%

Q: For `O=[N+]([O-])c1cc2ccccc2nc1-c1ccccc1`, which GFP signal change (wild-type ribosome) is on record?
A: 11.2% (inactive)

Q: What about the OD600 change of the same compound?
A: -0.7%

Q: What about the RFP signal change of the same compound?
A: -0.455%
